CCT modulator: modulators of cytosolic chaperonin (CCT/TRiC) activity | purified chaperonin ATPase assay, HTRF ADP detection, 30 min | activity change, % (no concentration beside the values), hits read low | hit rate 0.3% among 360,000 | AID 651819; in the data active = activity change below about -30%; also: % is scaled to controls: 0 for no effect and ±100 for the full control effect
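We incubate TRiC, 40 or 20 nM final, with library compounds at 76 uM and 10 uM ATP for 30 min at 37 °C. ADP formed is detected with Transcreener HTRF reagents after 30 min at room temperature.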
KCNH2 WT inh: blocks the wildtype human KCNH2 potassium channel; Q12809; AID 720551; activity change, % at 1.84 µM; U2OS, BacMam KCNH2, thallium flux FluxOr; hits give low values; hit rate 0.37% among 340,000;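 active = maximum activity change below -70%; inconclusive = maximum activity change between -70% and -50%; inactive = maximum activity change above -50%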; also: % is scaled to controls: 0 for no effect and ±100 for the full control effect
Target sequence (Q12809 whole entry, looked up): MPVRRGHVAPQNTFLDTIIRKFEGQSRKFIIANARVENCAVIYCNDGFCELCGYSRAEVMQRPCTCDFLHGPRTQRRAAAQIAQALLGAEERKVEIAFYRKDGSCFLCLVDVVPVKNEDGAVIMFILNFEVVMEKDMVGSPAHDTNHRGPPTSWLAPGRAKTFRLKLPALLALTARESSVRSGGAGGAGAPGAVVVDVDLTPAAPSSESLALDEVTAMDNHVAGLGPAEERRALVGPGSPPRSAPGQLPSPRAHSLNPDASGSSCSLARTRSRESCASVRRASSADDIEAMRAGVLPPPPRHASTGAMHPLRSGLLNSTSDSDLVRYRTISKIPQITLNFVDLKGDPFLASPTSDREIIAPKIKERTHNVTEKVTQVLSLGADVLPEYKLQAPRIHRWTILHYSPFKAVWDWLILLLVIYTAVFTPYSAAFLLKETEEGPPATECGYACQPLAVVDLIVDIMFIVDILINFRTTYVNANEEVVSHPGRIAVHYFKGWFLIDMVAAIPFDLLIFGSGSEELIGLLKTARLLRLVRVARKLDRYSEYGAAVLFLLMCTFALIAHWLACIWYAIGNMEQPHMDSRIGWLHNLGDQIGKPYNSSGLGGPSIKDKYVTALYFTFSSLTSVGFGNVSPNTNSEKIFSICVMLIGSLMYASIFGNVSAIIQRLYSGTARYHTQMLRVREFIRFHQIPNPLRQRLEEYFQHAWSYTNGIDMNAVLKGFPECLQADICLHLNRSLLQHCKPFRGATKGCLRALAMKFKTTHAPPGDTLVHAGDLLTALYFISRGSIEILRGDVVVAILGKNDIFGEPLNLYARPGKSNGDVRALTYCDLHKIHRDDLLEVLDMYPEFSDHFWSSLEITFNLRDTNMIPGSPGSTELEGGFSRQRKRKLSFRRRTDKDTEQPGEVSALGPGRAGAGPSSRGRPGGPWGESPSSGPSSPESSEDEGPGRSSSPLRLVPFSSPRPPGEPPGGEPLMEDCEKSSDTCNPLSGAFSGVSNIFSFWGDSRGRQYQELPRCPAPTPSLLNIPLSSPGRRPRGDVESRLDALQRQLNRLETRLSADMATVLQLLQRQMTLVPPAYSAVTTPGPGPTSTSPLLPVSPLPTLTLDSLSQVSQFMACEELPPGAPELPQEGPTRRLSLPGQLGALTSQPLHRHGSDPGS
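U2OS cells were transduced with wild-type KCNH2 virus (2.03 x 10^8 / mL) for 4 h at room temperature, then cultured overnight at 37 C. Thallium flux was read with FluxOr dye. Rate constants were normalized to DMSO controls.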
KCNH2 3.1 block: inhibitors of human KCNH2 3.1 potassium channel isoform. U2OS KCNH2 3.1, thallium flux FluxOr; hits give low values. AID 720553. hit rate 0.95% among 340,000. activity change, % (tested at about 1.8 µM);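 active = maximum activity change below -70%; inconclusive = maximum activity change from -70% to -50%; inactive = maximum activity change above -50%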;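 also: thallium influx rate constant from kinetic fluorescence after stimulation buffer; % is scaled to controls: 0 for no effect and ±100 for the full control effect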
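Thallium flux via FluxOr fluorescence (Red40 quencher, 45 min loading) in U2OS cells virally expressing the KCNH2 3.1 isoform (1.77 x 10^8 /mL virus, overnight at 37 C). Rate constants from 2-min kinetic reads post-stimulation, normalised to positive and negative controls.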
Rango dissoc inh: prevents RanGTP from dissociating the Rango-importin beta complex. O95149+P62826. Biochemical FRET Rango-importin beta, RanGTP-induced dissociation. Potency, µM (series often up to 46.1 µM), for the others: at the highest dose activity change, negative = inhibition. hit rate 0.071% among 340,000. AID 540253; also: potency is read from the fitted curve at half-maximal effect; % of control where 0% means no effect; nearly all actives have a fitted effect of over 45% in size
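FRET read at 45 min, room temperature: inhibitors block the CFP/YFP signal rise when RanGTP (0.6 uM Ran, 2 mM GTP, 0.2 uM RCC1) frees Rango (0.1 uM) from importin beta (0.25 uM). Pre-read after 5 min compound exposure flags interference.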
Rango-impB inh: inhibitors of Rango-importin beta complex formation | Rango CFP/YFP FRET sensor + importin beta, 45 min | Potency, µM (titrated, usually from 92.2 µM), inactives show at the top dose inhibition of complex formation | hit rate 0.031% among 340,000 | AID 540263;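 also: potency is read from the fitted curve at half-maximal effect; 0% = DMSO wells and 100% = buffer wells lacking importin beta; nearly all actives have a fitted effect of over 15% in size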
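FRET biosensor Rango (snurportin 1 IBB between N-terminal EYFP and C-terminal Cerulean), 50 nM in PBS/1 mM DTT/0.02% Tween-20/0.1% BSA, preincubated 5 min RT with compound; 0.125 microM importin beta added, 45 min RT, CFP/YFP FRET ratio read.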
MmCpn inh: blocks the Methanococcus maripaludis chaperonin Mm-Cpn; purified Mm-Cpn ATPase, ADP Transcreener TR-FRET; Potency, µM (series often up to 76.9 µM), without a hit: at the top dose activity, negative = inhibition, most hits filed as inhibitors; hit rate 0.031% among 330,000; active = well fitted inhibition curve with a large enough effect; inconclusive = small, poorly fitted or top-dose-only effect; also: potency is read from the fitted curve at half-maximal effect; % is scaled to controls: 0 for no effect and ±100 for the full control effect; nearly all actives have a fitted effect of over 80% in size
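ATPase read-out: TR-FRET ADP immunoassay (anti-ADP Eu cryptate vs ADP-d2), ex 320 nm, em 590/665 nm; signal drops as ADP forms. Enzyme 25 nM, ATP 10 uM, 30 min at 37°C after 10 min compound preincubation.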
The depositor's hits bear a star; ? = inconclusive; / = not tested or not shown; ! = repeats disagree. A selection: hits, their analogues and other compounds. The true share with any hit is near 1.4%. Unless noted, calls follow the shape of the full dose curve.

SMILES | CCT modulator | KCNH2 WT inh | KCNH2 3.1 block | Rango dissoc inh | Rango-impB inh | MmCpn inh
COc1ccc(-c2c(-c3ccsc3)oc(=O)c3cc(OC)c(OC)cc23)cc1 | -0.8 | -8.2 | 20.1 | 35.4% | -5.4% | -0.3%
CCOCCCNC(=O)C(c1ccc(OC)cc1)N(Cc1ccc2c(c1)OCO2)C(=O)c1ccccn1 (centres undefined) | -14.9 | -12.8 | 5.7 | -15.6% | -1.4% | 1.0%
CN(C)C(CNC(=O)c1ccc(S(=O)(=O)N(C)C)cc1)Cc1ccccc1 (centres undefined) | -0.6 | -11.0 | -6.0 | 9.6% | -2.3% | 4.2%
CCN(CC)C(=O)[C@H]1C[C@H](CC(=O)NC(C)(C)C)C(=O)N2CCc3c([nH]c4cc(-c5ccco5)ccc34)[C@]12C | 0.9 | -2.9 | 8.2 | 5.4% | ? | 1.9%
C=CCn1c(=N)n(CC(O)COc2ccccc2OC)c2ccccc21 (centres undefined) | 0.8 | 65.3 | -15.6 | ? | 7.8% | -5.7%
CC(Sc1nnc(Cc2ccccc2)o1)C(=O)Nc1ccccc1[N+](=O)[O-] (centres undefined) | 1.1 | -16.3 | 9.5 | 1.6% | 0.5% | 1.4%
Cc1cc(N2CCOCC2)nc2ccc(NC(=O)C3CCC(C)CC3)cc12 (centres undefined) | 3.8 | -13.7 | -106.7* | -0.8% | 0.3% | 0.9%
COc1ccc(C(CNC(=O)c2ccc(S(=O)(=O)N3CCCC3)cc2)N(C)C)cc1OC (centres undefined) | 0.5 | 7.3 | -0.2 | -16.3% | 1.6% | -12.2%
CCCOc1ccc(/C(CC)=N/NC(=O)C2(C)CC2(Br)Br)cc1 (centres undefined) | -1.4 | 6.2 | -77.0* | 0.3% | 1.1% | 0.1%
CCOC(=O)Cn1c(=NC(=O)c2ccc([N+](=O)[O-])s2)sc2ccccc21 | 1.5 | -4.1 | 2.1 | -7.8% | -1.2% | -5.7%
Nc1cc(N)c2c(c1)C(=O)c1ccccc1-2 | -2.5 | -131.4* | -198.3* | -5.8% | 1.6% | /
CCCn1c(SCC(=O)NCc2ccco2)nnc1C(C)C | -41.8* | 9.9 | -12.5 | -4.6% | -0.1% | -0.5%
CCC1(C)NC(C(=O)O)Cc2c1[nH]c1ccccc21 (centres undefined) | -39.5* | 0.6 | -8.5 | 1.6% | -2.8% | 1.8%
COc1ccc(NC(=O)c2cccc(S(=O)(=O)N3CCc4ccccc43)c2)c(OC)c1 | 1.8 | -88.9* | 8.5 | / | / | /
FC(F)(F)c1cc(C(F)(F)F)c2ccc(N3CCN(c4ccc(Cl)cc4)CC3)nc2n1 | -2.0 | 1.0 | -89.6* | 0.4% | -0.9% | 0.5%
Cc1ccc(CNC(=O)Cn2cnc(S(=O)(=O)N3CCC(C)CC3)c2)o1 | 0.3 | -17.5 | 7.9 | -25.1% | -4.0% | -1.8%
Cc1ccccc1C(=O)Nc1ccnn1C1CCN(Cc2cnn(C(C)C)c2)CC1 | -0.9 | 27.6 | -40.9 | 20.1% | -0.9% | -3.7%
CN(Cc1ccccc1)C(=O)c1cn(C)c2ccc(S(=O)(=O)N3CCCC3)cc2c1=O | -14.0 | 0.9 | 8.8 | -6.6% | -4.8% | -0.5%
Cc1ccc(S(=O)(=O)/N=C2\SC(CC(=O)Nc3ccc(F)cc3)C(=O)N2c2ccccc2)cc1 (centres undefined) | -2.6 | -2.8 | -5.0 | -5.7% | ? | 1.3%
O=[N+]([O-])c1ccc(CSc2nnc3ccccn23)cc1 | 1.6 | 3.8 | -4.1 | 13.7% | -0.9% | 0.8%
CC(C)(C)n1nnnc1C(c1ccccc1)N1CCc2ccccc2C1 (centres undefined) | -57.4* | -3.0 | -3.6 | -10.6% | -3.5% | -7.8%
CN(C)c1ccc(C(c2nnnn2C(C)(C)C)N2CCc3ccccc3C2)cc1 (centres undefined) | / | / | / | / | / | 1.0%
O=C(O)c1ccc2c(c1)C(=O)N([C@H](Cc1c3ccccc3cc3ccccc13)C(=O)O)C2=O | / | / | / | / | / | -0.4%
CCOC(=O)C1(Cc2ccccc2)CCN(Cc2cccn2-c2nccs2)CC1 | -3.6 | -1.1 | -3.3 | -9.0% | 1.4% | 0.0%
CSCC[C@H](NC(=O)N1CCn2c1nc1ccccc12)C(=O)NCc1ccccc1 | 0.2 | 3.7 | 1.0 | 16.8% | 0.8% | 0.5%
SMILES | CCT modulator | KCNH2 WT inh | KCNH2 3.1 block | Rango dissoc inh | Rango-impB inh | MmCpn inh
Cc1cccc(NS(=O)(=O)c2ccc(C(=O)NCC3(N4CCCCC4)CCCCC3)cc2)c1C | 1.3 | 8.4 | -77.8* | 0.2% | -1.3% | -1.1%
O=c1oc2ccc(Cl)cc2nc1/C=C(\O)c1ccco1 | -5.4 | 3.7 | 7.0 | -18.5% | -1.0% | -0.4%
Cc1ccnc2nc(C(=O)OCC(=O)Nc3ccc4c(c3)OCCO4)nn12 | -1.0 | -0.1 | 13.7 | 14.0% | 1.8% | -1.0%
CCN1CCN(c2ccc(S(=O)(=O)N3CCCCC3)cc2NC(=O)COc2cc(C)ccc2Cl)CC1 | 1.0 | 3.6 | -82.6* | 4.3% | 2.0% | -0.6%
COc1cc(CNCCc2ccc(S(N)(=O)=O)cc2)ccc1OCc1ccc(Cl)cc1 | -0.7 | -31.2 | -108.5* | 3.2% | 5.0% | -4.1%
CSc1ccc(OC2CCN(Cc3ccccc3)CC2)cc1 | 1.6 | ? | -89.2* | -3.5% | 0.8% | -1.3%
c1ccc(CCCCN2C(Nc3ccccc3)=NC[C@@H]2Cc2ccccc2)cc1 | 0.9 | -35.8 | -104.3* | 10.2% | -0.1% | 0.3%
CCCCc1cc(=O)oc2cc(C)cc(OCC(=O)NC(Cc3ccc(Cl)cc3)C(=O)O)c12 (centres undefined) | -60.3* | -3.8 | -3.2 | 7.1% | -2.8% | -2.1%
CCOc1ccc(-n2c(C)nc3cc(C(=O)NCCN4CCOCC4)ccc32)cc1 | 1.6 | -12.8 | 11.5 | -6.6% | ? | 2.8%
COc1ccc(C[C@H]2CN3C(=NC[C@H]3C)N2CCNC(=O)c2ccc(C)c(Br)c2)cc1 | 0.4 | -35.3 | -75.8* | 17.2% | 5.9% | /
CCOc1ccc(C(=O)NCC(=O)OCCN2C(=O)c3ccccc3C2=O)cc1OCC | 2.3 | -10.1 | 23.2 | -0.4% | 3.7% | 1.8%
COc1cc(C(=O)N/N=C/c2ccc(OC)c(CN3CCN(c4ccc(F)cc4)CC3)c2)ccc1O | -3.2 | / | -104.6* | 5.0% | 1.4% | -0.8%
CC(C)c1ccc(NC(=O)CSc2nc(=O)n(CCCN3CCOCC3)c3c2CCCC3)cc1 | 1.5 | 30.6 | 5.1 | -2.8% | 1.0% | 1.1%
Nc1ccccc1-c1nnc(-c2ccccc2N)n1N | -1.2 | 3.3 | -113.6* | 0.4% | 0.6% | 0.7%
CC1CN(C(=S)Nc2cccc(Cl)c2Cl)CC(C)O1 (centres undefined) | -1.9 | -2.2 | -48.1 | -11.8% | 0.0% | -0.3%
c1ccc(NCc2cccnc2)cc1 | -120.8* | 4.5 | 14.9 | -2.5% | -0.4% | -1.0%
Cc1ccc(NC(=O)c2ncn(CCCNCCCN(C)C)n2)cc1C | 2.5 | -10.5 | 10.1 | 3.2% | 1.9% | /

Assay outcomes: PubChem, National Center for Advancing Translational Sciences (NCATS)
